Data on five compounds can be found in PubChem BioAssay (NCATS).

The structures appear in SMILES notation. Results filed as inconclusive are left out. A number with no mark means an inactive call. Calls come from the whole dose curve; as a rule, active = well fitted inhibition curve with a large enough effect; inconclusive = small, poorly fitted or top-dose-only effect; inactive = flat fitted curve, though single readings scatter.
% is set by controls: 0 for no effect and ±100 for the full control effect.

A short description of this test: P-glycoprotein substrates identified in KB-8-5-11 adenocarcinoma cell line, qHTS therapeutic library screen (AID 1346987). Note: nearly all actives have a fitted effect of over 65% in size. Particulars: KB-8-5-11 (P-gp overexpressing) viability, CellTiter-Glo, 72 h; series mostly up to 44.5 µM; activity change, negative = cytotoxicity: at the top concentration. The procedure, abridged:
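Compounds are pinned in dose-response onto KB-8-5-11 cells (500 cells/well, colchicine-free medium) and left 72 h at 37 degree C. CellTiter-Glo luminescence then yields AC50 values.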
(In general: In qHTS, concentration-response curves come from the screen itself.)
Regarding `C=C[C@]1(C)C[C@@H](OC(=O)CO)[C@]2(C)[C@H](C)CC[C@]3(CCC(=O)[C@H]32)[C@@H](C)[C@@H]1O`, the “activity change, negative = cytotoxicity” value is -18%.

Regarding `CCc1c(Cl)c(O)c(Cl)c(O)c1C(=O)O[C@H]1[C@H](O)[C@H](OC)[C@H](OC/C2=C\C=C\C[C@H](O)/C(C)=C\[C@H](CC)[C@@H](O[C@@H]3OC(C)(C)[C@@H](OC(=O)C(C)C)[C@H](O)[C@@H]3O)/C(C)=C/C(C)=C/C[C@@H]([C@@H](C)O)OC2=O)O[C@@H]1C`, the “activity change, negative = cytotoxicity” value was 8.88% [at 17.3 µM].

`COC(=O)c1ccc2c(c1)[nH]c1ncnc(NCCCN3CCCCC3)c12`: the “activity change, negative = cytotoxicity” value is -24.5%.

For `CCCN(CCc1ccsc1)C1CCc2c(O)cccc2C1` (stereo not given), the “activity change, negative = cytotoxicity” value was -26.1%. Consider `CC(=O)O[C@H]1CC(C)(C)CC2[C@]13CO[C@@]21CCC2[C@@]4(C)CC[C@H](O[C@@H]5OC[C@H](O[C@@H]6O[C@H](CO)[C@@H](O)[C@H](O)[C@H]6O[C@@H]6OC[C@@H](O)[C@H](O)[C@H]6O)[C@H](O)[C@H]5O[C@@H]5O[C@H](CO)[C@@H](O)[C@H](O)[C@H]5O)[C@@](C)(CO)C4CC[C@@]2(C)[C@]1(C)C[C@H]3O` (stereo not given in full), for which the activity change, negative = cytotoxicity is -5.92% [at 9.29 µM].
